This passage reports PBM binding z-score results from the supplement of paper PMC6555819.

This assay relates to VDR:RXRa (NR concentration 270 nM, RXRa partner concentration 90 nM). In words: PBM binding z-score (relative to random genomic background probes); higher = stronger binding; sequences stand for … in GC…GCGATTGACAGCGTAGAATGAAGG
Here is the method:
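Protein-binding microarray (Agilent 4x180K custom design, double-stranded 60-nt probes: 5' GC cap, 34-nt variable region, 24-nt constant primer region; full probe sequence given). Purified or IVT nuclear receptor:RXRα heterodimers (3:1 NR:RXRα, mostly 270:90 nM) or homodimers were incubated for 1 h in PBS with 2% milk and no ligand, then detected with Alexa488 antibodies. Fluorescence from o1-orientation probes (~5 replicates averaged) was converted to z-scores against 500 random hg19 background probes. Variable regions are seed direct-repeat (DR0–DR5) sites, all their single-nucleotide variants and half-site ablations.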
Sequence CCTGATAGGTCATGGTCAGCTAATCTACAGTATG came in with a PBM binding z-score of 2.95. Under AATCAAAGTTCAGGACGAGGTAACGTAAAGCACG stands 3; under CCTGCTTGGTCAATGGTCAGCTAAAGCAGCTCGC, -0.576; under TCATATAGGTAAACAGGCGAAAGTCCGTAAGTTA, 1.13. Under ATCGAAAGGTCGTGAGGTCAGTATACAGAAAGGC stands 5.51; under ATCTCTAGGTAACAAGATCAGTGAAAGAGAGGAC, 0.388. Under AGTCAAAGTTCATCTAGGTGACGTAAGATATGCT stands 4.96; under ACTCGGAGGACACAGGTCAGAGCTACGCCAGTGA, 0.834; under TCATATAGGTAAATGCTAGGTGAAGGTCCGATCT, 0.873.

CGTCCAGGGTCAAGGTCAGTGAAAGAGACTCGAA came in with a PBM binding z-score of 4.79. Take CATACAGAGTCAGCTAGGCCAGAGTAGGGACGGC: the PBM binding z-score was -0.518. As for CCTAGGAGGCCAGGGTCACTCAAGCATTTCGCTT, the PBM binding z-score stood at 2.44. Under TCATATAGGTAACGGTGAAAGTCGAACGATATGA stands 0.164. As for GCTGCTAGGGCAACTGATGGTCAGCTAAAGCTCG, the PBM binding z-score is -0.881.

The sequence ATCTCTAGGTAAAGTTCAGTAAAAGATCGATAGA came in with a PBM binding z-score of 1.65. Under AGAACGACGGCAATGAGTTGATAGCACGGGTGGC stands -0.0161. Turning to TCGAGTAGGTTAGGGGCACTCAGAATGGCGTCGA, the PBM binding z-score was -0.143. Under TGATTGAGGTTAAAGATCAGGGAACGTGGCGTCG stands 1.94; under CAAACTTGGTCACGAAAGGTCAAAGTCGAATGAC, 5.37. Under ACTCGGACGACAAAGGTCAGAGCTACGCCAGTGA stands 2.76; under CAGACTAGGTCACGAAAGGTCAAAGTCGAATGAC, 6.8; under GGAACGAGGGCATAGTTGATAGCATCTGTCGACG, 0.655. Under ATATGTAGGTTACATCCGGGTCATGCAGGCTATG stands 3.8. In the case of CCTGCTAGGTCATGGTCAGCTAGTCTACAGTATG, the PBM binding z-score amounted to 1.65. Under GCTGCTAGGTCGGGTTGGTCAGCTAACGGGTACG stands -0.0515.

As for TCATATAGGTAAAGAGGTGAAAGTCCGTAAGTTA, the PBM binding z-score was 1.45. In the case of TGAATGAGGTTATAAGAGCAGGGAACGTTGCAAA, the PBM binding z-score worked out at 0.901.

Regarding TGTCAAAGTTCAAAGGTAACGTATGTATCCACAC, the PBM binding z-score is 5.14. TTTTGTAGATCAGCAGGTTAAGAAAGCTGGCCAA displayed a PBM binding z-score of 0.0929. Under CCTACTGGGCCATCAGGTCACTGATATCAACGTT stands 1.34; under CCGAGTAGGTTATGGGGCATTCTGGCAACGGTGA, -0.0151; under TCGAGTAGGTTACCAATGGGGCATTCGGCTTTCT, 0.0858. Under GCTGCTAGCTCAGGTTGGTCAGCTAACGGGTACG stands -0.71; under TCTTGTAGATCAATAGAGGTTAATAAAGTGCGCT, 1.84. Under CCGACTGGGGAATAAGGTTACCATAAGCCAGCCC stands 0.185. Sequence GTACCAAGGTGAATAGTTCGTTGATGAGTAGGCG registered a PBM binding z-score of 0.251.

As for TCTTGCAGATCAGCAGGTTAAGAAAGCTGGCCAA, the PBM binding z-score is -0.0921. CCTAGCAGGCCAATCTGGGTCACTCAGGGCTTGA showed a PBM binding z-score of 0.721. In turn, CAAACTAGGTCACGAAAGGTCAGAGTCGAATGAC showed a PBM binding z-score of 6.2.

Regarding AGAATGAGGTTATACGTAGATCAAGGAAGAAAGT, the PBM binding z-score is 1.33.
